# ROS inducer = ROS inducers in U2OS cancer cells, primary screen, cell-based, H2DCF-DA fluorescence. U2OS ROS induction. ROS induction (% of piperlongumine), % at 10 µM. 46,000 compounds, 2% hits. AID 624156, 2012; in the data active = ROS induction above about 79%, passing the limit was not always enough;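 note: 0% = DMSO vehicle median and 100% = reference compound median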
# An asterisk follows results filed as active. The entries come from a sample that favours hits as a whole.
SMILES,ROS inducer
C[C@H]1CN([C@@H](C)CO)C(=O)c2cccc(NC(=O)Nc3ccc(F)cc3)c2O[C@H]1CN(C)Cc1ccc2c(c1)OCO2,2
C[C@H]1CN([C@@H](C)CO)C(=O)c2cc(NC(=O)Cc3ccccc3)ccc2O[C@H]1CN(C)Cc1ccc(Oc2ccccc2)cc1,-5
c1ccc(-c2nnc(N3CCOCC3)nc2-c2ccccc2)cc1,38
CCN(CC(=O)Nc1cccc(C)c1)S(=O)(=O)c1ccc(Br)cc1,131*
C[C@H]1CN([C@@H](C)CO)C(=O)Cc2cc(NC(=O)Nc3ccccc3)ccc2O[C@@H]1CN(C)CC1CCCCC1,2
COCCOC(=O)N1C(=O)[C@@]2(c3ccccc31)[C@H](C(=O)NC[C@H](O)c1ccccc1)[C@H]1C(=O)O[C@H](c3ccccc3)[C@H](c3ccccc3)N1[C@@H]2c1ccc(O)cc1,41
COc1cc2c(cc1OC)CN(C(=O)[C@H]1[C@@H]3C(=O)O[C@@H](c4ccccc4)[C@@H](c4ccccc4)N3[C@@H](c3ccccc3OCCO)[C@]13C(=O)Nc1ccc(C#CC4=CCCCC4)cc13)CC2,87*
Cc1noc(C)c1NC(=O)Nc1cccc2c1O[C@H](CN(C)Cc1ccc(Oc3ccccc3)cc1)[C@@H](C)CN([C@@H](C)CO)C2=O,88*
COC(=O)c1ccccc1NC(=O)c1ccc(NC(=O)COc2ccccc2C)cc1,-16
Cc1ccc(NC(=O)C2Cc3ccccc3CN2S(=O)(=O)c2ccc(C)cc2)cc1 (stereo not given),10
COc1ccc(S(=O)(=O)N(C)C[C@@H]2OCCCC[C@@H](C)Oc3ccc(NC(=O)Nc4ccc(C(F)(F)F)cc4)cc3C(=O)N([C@H](C)CO)C[C@@H]2C)cc1,32
C[C@H]1CN([C@@H](C)CO)C(=O)c2cccc(NC(=O)Nc3cccc4ccccc34)c2O[C@H]1CN(C)S(=O)(=O)c1ccc(F)cc1,-4
COc1ccc(OC)c(N(CC(=O)Nc2cccc(Cl)c2Cl)S(C)(=O)=O)c1,-7
CCn1c(SCC(=O)N2CCN(c3ccccc3)CC2)nnc1-c1cc2cc(Cl)ccc2o1,-12
C=CCN1Cc2ccccc2[C@H]2OC(c3ccc(OCCCO)cc3)=N[C@@]2(CCS(=O)(=O)c2ccccc2)C1=O,113*
COc1ccc(-c2nc3ccc4ccccc4c3c3c2CCC3)cc1,138*
CC1(C)[C@H]2CC=C(/C=N\NC(=O)c3ccccc3O)[C@@H]1C2,2
COc1ccc2oc(=O)c(-c3nc(-c4ccc(Cl)cc4)cs3)cc2c1,16
CC(C)OC(=O)CSc1nc(-c2cccs2)cc(C(F)(F)F)c1C#N,68
COC(=O)c1ccccc1NC(=O)c1c(C)nn(-c2ccccc2)c1-n1cccc1,126*
CC(=O)N1c2ccccc2C(=O)C1NC(N)=S (stereo not given),0
COc1ccccc1CNC(=O)c1ccc2c(c1)N(Cc1ccc(F)cc1Cl)C(=O)CS2,11
O=C(CC(Sc1ccc(Br)cc1)C(=O)O)c1ccc(Cl)cc1 (stereo not given),36
O=C1c2ccccc2CN1CCNS(=O)(=O)c1ccc2oc3ccccc3c2c1,-9
Cc1noc(C)c1NC(=O)Nc1ccc2c(c1)C(=O)N([C@H](C)CO)C[C@@H](C)[C@H](CN(C)S(=O)(=O)c1ccccc1)O2,0
C[C@H]1CN([C@@H](C)CO)C(=O)c2cccc(NC(=O)c3ccncc3)c2O[C@H]1CN(C)C(=O)NC1CCCCC1,-9
Nc1c(Cl)cc(NC(=O)CCCC(=O)O)cc1Cl,-4
CCCOC(=O)COc1ccc2c(=O)c(-c3ccccc3OC)coc2c1,236*
O=[N+]([O-])c1cccc(NC(=S)NCc2cn(-c3ccccc3)nc2-c2ccccc2)c1,-8
